Reference: PubChem BioAssay (EPA / NIEHS)
Where “and” joins values, the source holds several entries; their conditions need not be identical. Identical values can stand only once. Where a structure was tested more than once in an assay, its records may differ in their call. Calls of active or inactive are those of the source. The calls were made as follows: active = hit-call score of the fitted dose curve at least 0.9, where 1 is the maximum; inactive = score below 0.9.

How the values were obtained:
Settings in all cases: mRNA level, 48 h; actives raise or lower the signal
[1] = read-out: ABC Transporter (ABCB11), ABCB11 (gene 8647); assay: LTEA_HepaRG_ABCB11: Life Technologies and Expression Analysis (LTEA) Assay for ABC Transporter (ABCB11) using HepaRG (AID 2283463)
Outline: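 ABCB11 transcript levels are read by Fluidigm TaqMan qRT-PCR after 48 h chemical treatment of human HepaRG cells. Concentrations span 100 uM downward in half-log steps with 0.5% DMSO; gain or loss is fitted against DMSO controls.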

[2] = read-out: Broad substrate specificity ATP-binding cassette transporter ABCG2 (Homo sapiens) (UniProt Q9UNQ0); assay: LTEA_HepaRG_ABCG2: Life Technologies and Expression Analysis (LTEA) Assay for ABC Transporter (ABCG2) using HepaRG (AID 2283465)
Outline: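 Read-out is ABCG2 mRNA induction or loss quantified by qRT-PCR after 48 h chemical treatment of human HepaRG cells, normalized to three housekeeping genes. Concentrations reached 100 uM top in half-log steps; fitting was bidirectional against 0.5% DMSO.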

[3] = read-out: ATP-citrate lyase (ACLY), ACLY (gene 47); assay: LTEA_HepaRG_ACLY: Life Technologies and Expression Analysis (LTEA) Assay for ATP-citrate lyase (ACLY) using HepaRG (AID 2283466)
Outline: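 HepaRG, 48 h exposure, 8-pt half-log dilutions (top 100 uM), 0.5% DMSO. Readout: ACLY mRNA, TaqMan qRT-PCR, housekeeping-normalized (ACTB/GAPDH/POLR2A). Bidirectional curve fit vs DMSO.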

[4] = read-out: Peroxisomal acyl-coenzyme A oxidase 1 (ACOX1) gene, ACOX1 (gene 51); assay: LTEA_HepaRG_ACOX1: Life Technologies and Expression Analysis (LTEA) Assay for Peroxisomal acyl-coenzyme A oxidase 1 (ACOX1) gene using HepaRG (AID 2283467)
Outline: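 Measured by qRT-PCR against three housekeeping genes: ACOX1 transcript change in human HepaRG cells after 48 h dosing. Concentrations ran up to 100 uM in half-log steps. Curves were fitted bidirectionally relative to 0.5% DMSO.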

[5] = read-out: Alkaline Phosphatase, Placental (ALPP) gene, ALPP (gene 250); assay: LTEA_HepaRG_ALPP: Life Technologies and Expression Analysis (LTEA) Assay for Alkaline Phosphatase, Placental (ALPP) gene using HepaRG (AID 2283468)
Outline: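 Differentiated human HepaRG cells were plated and cultured 48 h, then exposed in duplicate for 48 h in serum-free induction medium to eight half-log concentrations from 100 uM in 0.5% DMSO. ALPP mRNA was measured by TaqMan qRT-PCR, normalized to ACTB, GAPDH, POLR2A.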

[6] = read-out: Bcl-2 (BAD) gene, BAD (gene 572); assay: LTEA_HepaRG_BAD: Life Technologies and Expression Analysis (LTEA) Assay for Bcl-2 (BAD) gene using HepaRG (AID 2283469)
Outline: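 BAD transcript change, measured by qRT-PCR against three housekeeping genes and fitted in both directions relative to 0.5% DMSO, after 48 h chemical treatment of human HepaRG liver cells at concentrations up to 100 uM.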

[7] = read-out: Bcl-2 (BAX) gene, BAX (gene 581); assay: LTEA_HepaRG_BAX: Life Technologies and Expression Analysis (LTEA) Assay for Bcl-2 (BAX) gene using HepaRG (AID 2283470)
Outline: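 Differentiated HepaRG cells exposed 48 h in serum-free induction medium, eight half-log concentrations from 100 uM, in duplicate, 0.5% DMSO vehicle. BAX mRNA by TaqMan qRT-PCR, normalised to ACTB, GAPDH and POLR2A.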

[8] = read-out: adenosine kinase (ADK) gene, ADK (gene 132); assay: LTEA_HepaRG_ADK: Life Technologies and Expression Analysis (LTEA) Assay for adenosine kinase (ADK) gene using HepaRG (AID 2283471)
Outline: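 Following 48 h exposure of HepaRG cells in 0.5% DMSO (top concentration 100 uM, duplicate wells), ADK mRNA induction or suppression was measured by qRT-PCR, normalised to ACTB/GAPDH/POLR2A, and fitted bidirectionally relative to vehicle.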

[9] = read-out: Alpha-fetoprotein (AFP) gene, AFP (gene 174); assay: LTEA_HepaRG_AFP: Life Technologies and Expression Analysis (LTEA) Assay for Alpha-fetoprotein (AFP) gene using HepaRG (AID 2283472)
Outline: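 Differentiated human HepaRG cells exposed 48 h in serum-free induction medium, 8-point half-log series from 100 uM in 0.5% DMSO, duplicate. AFP mRNA by qRT-PCR, normalized to ACTB, GAPDH, POLR2A; bidirectional fit vs DMSO.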

[10] = read-out: BCL2L11 (gene 10018); assay: LTEA_HepaRG_BCL2L11: Life Technologies and Expression Analysis (LTEA) Assay for Bcl-2 (BCL2L11) gene using HepaRG (AID 2283473)
Outline: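 Differentiated human HepaRG cells in serum-free induction medium were exposed in duplicate for 48 h to eight concentrations (top 100 uM, half-log steps, 0.5% DMSO). BCL2L11 mRNA was quantified by TaqMan qRT-PCR, normalized to ACTB/GAPDH/POLR2A, bidirectional fit versus DMSO.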

[11] = read-out: Apolipoprotein A-V (APOA5) gene, APOA5 (gene 116519); assay: LTEA_HepaRG_APOA5: Life Technologies and Expression Analysis (LTEA) Assay for Apolipoprotein A-V (APOA5) gene using HepaRG (AID 2283474)
Outline: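 Differentiated human HepaRG cells were exposed in duplicate for 48 h to eight half-log concentrations from 100 uM in 0.5% DMSO. APOA5 mRNA was quantified by TaqMan qRT-PCR, normalized to ACTB, GAPDH and POLR2A, and fitted bidirectionally against DMSO.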

[12] = read-out: Apoptosis regulator Bcl-2 (Homo sapiens) (UniProt P10415); assay: LTEA_HepaRG_BCL2: Life Technologies and Expression Analysis (LTEA) Assay for Bcl-2 gene using HepaRG (AID 2283475)
Outline: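 Differentiated human HepaRG cells in serum-free induction medium exposed 48 h, in duplicate, to 8-point half-log series from 100 uM in 0.5% DMSO. BCL2 mRNA by qRT-PCR (TaqMan/Fluidigm), normalized to ACTB, GAPDH, POLR2A; bidirectional fit against DMSO.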

[13] = read-out: Caspase-3 (Homo sapiens) (UniProt P42574); assay: LTEA_HepaRG_CASP3: Life Technologies and Expression Analysis (LTEA) Assay for cysteine-aspartic acid protease (CASP3) using HepaRG (AID 2283477)
Outline: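 Differentiated human HepaRG cells in serum-free induction medium were exposed 48 h to 8-point half-log concentrations from 100 uM (0.5% DMSO vehicle). CASP3 mRNA was measured by qRT-PCR, normalised to ACTB, GAPDH and POLR2A, with bidirectional fitting against DMSO.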

[14] = read-out: Cytochrome P450 (CYP24A1), CYP24A1 (gene 1591); assay: LTEA_HepaRG_CYP24A1: Life Technologies and Expression Analysis (LTEA) Assay for Cytochrome P450 (CYP24A1) using HepaRG (AID 2283478)
Outline: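 Differentiated HepaRG cells, pre-cultured 48 h, were exposed in duplicate for 48 h in serum-free induction medium to 8 half-log concentrations (top 100 uM, 0.5% DMSO). CYP24A1 mRNA was quantified by TaqMan qRT-PCR, normalized to ACTB/GAPDH/POLR2A, fitted bidirectionally versus DMSO.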

[15] = read-out: Cytochrome P450 (CYP1A2), CYP1A2 (gene 1544); assay: LTEA_HepaRG_CYP1A2: Life Technologies and Expression Analysis (LTEA) Assay for Cytochrome P450 (CYP1A2) using HepaRG (AID 2283479)
Outline: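 Differentiated human HepaRG cells in serum-free induction medium were exposed in duplicate for 48 h to 8-point half-log concentrations up to 100 uM in 0.5% DMSO. CYP1A2 mRNA measured by qRT-PCR, normalized to ACTB, GAPDH, POLR2A; bidirectional fit vs DMSO.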

[16] = read-out: cysteine-aspartic acid protease (CASP8), CASP8 (gene 841); assay: LTEA_HepaRG_CASP8: Life Technologies and Expression Analysis (LTEA) Assay for cysteine-aspartic acid protease (CASP8) using HepaRG (AID 2283480)
Outline: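 HepaRG, 48 h exposure, duplicate wells; 8 conc, half-log from 100 uM, 0.5% DMSO. Serum-free induction medium. CASP8 mRNA by TaqMan qRT-PCR, norm. ACTB/GAPDH/POLR2A; gain/loss fitted vs DMSO.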

[17] = read-out: Cytochrome P450 (CYP2B6), CYP2B6 (gene 1555); assay: LTEA_HepaRG_CYP2B6: Life Technologies and Expression Analysis (LTEA) Assay for Cytochrome P450 (CYP2B6) using HepaRG (AID 2283481)
Outline: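 Differentiated HepaRG cells, serum-free induction medium, exposed 48 h in duplicate to 8-point half-log concentrations from 100 uM in 0.5% DMSO. CYP2B6 mRNA by qRT-PCR, normalized to ACTB, GAPDH, POLR2A; bidirectional fit versus DMSO.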

[18] = read-out: Cytochrome P450 2C19 (Homo sapiens) (UniProt P33261); assay: LTEA_HepaRG_CYP2C19: Life Technologies and Expression Analysis (LTEA) Assay for CYP2C19 using HepaRG (AID 2283482)
Outline: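 Differentiated human HepaRG cells were exposed for 48 h in serum-free induction medium to 8 concentrations (top 100 uM, half-log steps, 0.5% DMSO). CYP2C19 mRNA was measured by qRT-PCR, normalized to ACTB/GAPDH/POLR2A, and fitted bidirectionally against DMSO.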

[19] = read-out: ABC Transporter (ABCC2), ABCC2 (gene 1244); assay: LTEA_HepaRG_ABCC2: Life Technologies and Expression Analysis (LTEA) Assay for ABC Transporter (ABCC2) using HepaRG (AID 2283464)
Outline: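 HepaRG cells were plated 48 h, switched to serum-free induction medium, then exposed in duplicate for 48 h to 8 concentrations (top 100 uM, half-log steps, 0.5% DMSO). ABCC2 mRNA was measured by qRT-PCR normalized to ACTB/GAPDH/POLR2A; bidirectional fitting versus DMSO.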

[20] = read-out: Bcl-2 (BID) gene, BID (gene 637); assay: LTEA_HepaRG_BID: Life Technologies and Expression Analysis (LTEA) Assay for Bcl-2 (BID) gene using HepaRG (AID 2283476)
Outline: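 Gene expression by qRT-PCR in HepaRG cells after 48 h exposure, duplicate wells, eight half-log concentrations topping at 100 uM in 0.5% DMSO. Normalized to ACTB, GAPDH, POLR2A; bidirectional fitting relative to DMSO.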

Measured: AC50

Sequence of Broad substrate specificity ATP-binding cassette transporter ABCG2 (Homo sapiens) (Q9UNQ0 whole entry, looked up): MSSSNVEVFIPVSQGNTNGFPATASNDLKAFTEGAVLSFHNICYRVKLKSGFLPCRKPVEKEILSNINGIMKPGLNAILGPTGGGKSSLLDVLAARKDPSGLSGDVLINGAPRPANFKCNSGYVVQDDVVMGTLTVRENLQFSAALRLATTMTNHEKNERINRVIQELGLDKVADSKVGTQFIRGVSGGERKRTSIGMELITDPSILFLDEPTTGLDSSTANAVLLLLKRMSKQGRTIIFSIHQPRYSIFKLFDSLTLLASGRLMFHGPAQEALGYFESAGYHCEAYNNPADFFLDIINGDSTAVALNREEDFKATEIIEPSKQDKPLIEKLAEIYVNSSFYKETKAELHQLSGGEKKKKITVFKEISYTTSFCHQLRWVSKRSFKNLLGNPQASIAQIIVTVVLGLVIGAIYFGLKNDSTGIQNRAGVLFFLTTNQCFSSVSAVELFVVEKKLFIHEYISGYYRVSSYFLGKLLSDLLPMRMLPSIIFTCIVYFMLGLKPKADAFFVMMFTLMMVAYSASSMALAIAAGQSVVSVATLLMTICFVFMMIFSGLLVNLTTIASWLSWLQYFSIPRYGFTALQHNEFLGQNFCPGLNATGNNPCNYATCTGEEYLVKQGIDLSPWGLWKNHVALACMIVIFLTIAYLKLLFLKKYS
Sequence of Cytochrome P450 2C19 (Homo sapiens) (P33261 whole entry, looked up): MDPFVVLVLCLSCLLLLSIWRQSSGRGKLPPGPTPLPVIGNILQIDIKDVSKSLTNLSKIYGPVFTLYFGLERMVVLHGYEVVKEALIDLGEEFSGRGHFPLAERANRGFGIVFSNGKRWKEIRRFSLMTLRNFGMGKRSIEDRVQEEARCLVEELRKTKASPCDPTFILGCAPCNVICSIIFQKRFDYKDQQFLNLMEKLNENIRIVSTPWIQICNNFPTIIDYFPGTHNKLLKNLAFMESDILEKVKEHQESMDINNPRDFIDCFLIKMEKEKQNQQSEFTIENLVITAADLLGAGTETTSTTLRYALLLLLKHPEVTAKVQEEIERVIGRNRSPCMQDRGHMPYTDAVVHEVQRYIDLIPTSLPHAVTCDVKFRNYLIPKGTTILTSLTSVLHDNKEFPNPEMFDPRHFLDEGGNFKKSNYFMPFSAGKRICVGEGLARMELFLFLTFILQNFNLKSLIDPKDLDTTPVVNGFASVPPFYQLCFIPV
Sequence of Apoptosis regulator Bcl-2 (Homo sapiens) (P10415 whole entry, looked up): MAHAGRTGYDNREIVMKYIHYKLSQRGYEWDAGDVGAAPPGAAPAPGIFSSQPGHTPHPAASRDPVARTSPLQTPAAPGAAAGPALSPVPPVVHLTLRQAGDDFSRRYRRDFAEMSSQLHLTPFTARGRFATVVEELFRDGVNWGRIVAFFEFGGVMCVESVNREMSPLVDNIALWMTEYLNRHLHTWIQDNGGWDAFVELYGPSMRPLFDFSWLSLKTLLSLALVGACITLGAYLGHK
Sequence of Caspase-3 (Homo sapiens) (P42574 whole entry, looked up): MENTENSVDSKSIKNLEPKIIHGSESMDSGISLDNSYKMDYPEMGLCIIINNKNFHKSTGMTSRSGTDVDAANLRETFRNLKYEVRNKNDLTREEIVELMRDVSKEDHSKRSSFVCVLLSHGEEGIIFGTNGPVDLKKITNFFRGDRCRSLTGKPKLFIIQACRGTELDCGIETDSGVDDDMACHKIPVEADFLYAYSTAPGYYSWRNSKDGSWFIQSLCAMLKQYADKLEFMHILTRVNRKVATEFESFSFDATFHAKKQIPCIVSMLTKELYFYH

ClC1C(Cl)C(Cl)C(Cl)C(Cl)C1Cl (configuration not stated)
active: [2] 3.28 µM | [9] 19.5 µM | [17] 758 nM and 392 nM | [18] 1.1 µM and 1.12 µM
inactive: [1] | [2] | [3] | [4] | [5] | [6] | [7] | [8] | [9] | [10] | [11] | [12] | [13] | [14] | [15] | [16]

CC1(c2ccc(Oc3ccccc3)cc2)OC(=O)N(Nc2ccccc2)C1=O (configuration not stated)
inactive: [6] | [13] | [14]
active: [1] 8.3 µM | [19] 79.3 µM | [2] 13.2 µM | [3] 3.66 µM | [4] 26.7 µM | [5] 11.2 µM | [7] 12.2 µM | [8] 73.7 µM | [9] 9.81 µM | [10] 11.7 µM | [11] 28.3 µM | [12] 9.6 µM | [15] 50.2 µM | [16] 11.7 µM | [17] 8.83 µM | [18] 26.3 µM

COP(=S)(OC)Oc1ccc([N+](=O)[O-])cc1
active: [15] 32.8 µM | [17] 15.7 µM | [18] 50 µM
not listed: [19]
inactive: all other assays above

CC(C)(C)C(O)C(Oc1ccc(Cl)cc1)n1cncn1 (configuration not stated)
active: [1] 9.92 µM | [3] 73.6 µM and 50 µM and 34.1 µM | [4] 1.25 µM | [9] 4.76 µM and 9.92 µM and 50 µM | [11] 50 µM | [15] 22.2 µM and 36.8 µM and 32.8 µM | [17] 2.21 µM and 3.37 µM and 1.68 µM | [18] 2.61 µM and 3.24 µM and 1.89 µM
inactive: [1] | [2] | [4] | [5] | [6] | [7] | [8] | [10] | [11] | [12] | [20] | [13] | [14] | [16]

O=S1OCC2C(CO1)C1(Cl)C(Cl)=C(Cl)C2(Cl)C1(Cl)Cl (configuration not stated)
active: [1] 50 µM | [3] 87.1 µM | [4] 53.9 µM | [9] 50 µM | [11] 63.8 µM | [12] 84.7 µM | [15] 35.4 µM | [17] 90.1 µM | [18] 89.2 µM
inactive: [2] | [5] | [6] | [7] | [8] | [10] | [13] | [14] | [16]

O=C(O)C(F)(F)C(F)(F)C(F)(F)C(F)(F)C(F)(F)C(F)(F)C(F)(F)F
inactive: [1] | [2] | [3] | [5] | [6] | [7] | [8] | [9] | [10] | [11] | [12] | [13] | [14] | [15] | [16]
active: [4] 3.48 µM and 8.37 µM | [5] 9.92 µM | [17] 17.9 µM and 3.15 µM | [18] 9.92 µM and 5.55 µM
